In PubChem BioAssay (Tox21):
Results filed as inconclusive are left out. A structure can be active in one record and inactive in another. Active and inactive are the calls of the source. Unless noted, calls follow the shape of the dose curve; as a rule, active = well fitted curve in the direction sought with a large enough effect in the repeat runs; inconclusive = weak or mixed curves; inactive = no such curve, though single readings can be large; an effect the other way counts as inactive or inconclusive.

What was measured:
[1] = target: Estrogen receptor (Homo sapiens) (UniProt P03372); test: qHTS assay to identify small molecule antagonists of the estrogen receptor alpha (ER-alpha) signaling pathway using the BG1 cell line in the presence of 0.1 nM 17-beta-estradiol (AID 1259244); also: nearly all actives have a fitted effect of over 50% in size
Outline: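 VM7Luc4E2 cells (endogenous full-length ER-alpha, stable 4xERE-luciferase) were grown 5 days in phenol red-free medium with charcoal-stripped FBS, then exposed 22 h at 37C to compounds plus 0.1 nM (final) 17beta-estradiol; ONE-Glo luminescence read-out.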

[2] = qHTS assay to identify small molecule HDAC inhibitors (AID 1259364); also: top concentration of the series differs between compounds; nearly all actives have a fitted effect of over 45% in size
Outline: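 Wild-type HCT-116 cells were plated overnight, exposed to compounds for 2 h at 37 °C, then given HDAC-Glo class I/II luminogenic reagent for 30 min at room temperature before luminescence was read.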

[3] = qHTS assay to identify small molecule HDAC inhibitors - cell viability counter screen (AID 1259365); also: series mostly up to about 92 µM; nearly all actives have a fitted effect of over 50% in size
Outline: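 Following a 2hr exposure of overnight-plated wild-type HCT-116 cells to DMSO-delivered compounds, CellTiter-Glo was added and luminescence recorded after 30min at room temperature.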

[4] = qHTS assay to identify small molecule agonists of the sonic hedgehog signaling (Shh) pathway - cell viability counter screen (AID 1259366); also: nearly all actives have a fitted effect of over 50% in size; also: potency is read from the fitted curve at half-maximal effect
Outline: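 After a 4hr attachment at 37C, NIH/3T3 cells bearing an integrated Gli1-driven luciferase reporter were dosed with compounds. Treatment lasted 24hr, with the final hour including CellTiter-Fluor for a fluorescence viability measurement.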

[5] = qHTS assay to identify small molecule antagonists of the sonic hedgehog signaling (Shh) pathway - cell viability counter screen (AID 1259367); also: nearly all actives have a fitted effect of over 55% in size; also: potency is read from the fitted curve at half-maximal effect
Outline: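 Cells: 3T3 Gli1-Luc, 2,000/well, 4 hr pre-incubation. Compounds in DMSO, then conditioned medium. Incubation 24 hr, 37C, 5% CO2. CellTiter-Fluor at 23 hr, 1 hr, fluorescence.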

[6] = qHTS assay to identify small molecule agonists of the sonic hedgehog signaling (Shh) pathway (AID 1259368; calls by dose curve; also: series mostly up to about 92 µM; nearly all actives have a fitted effect of over 15% in size)
Outline: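 NIH/3T3-derived 3T3Gli1-Luc cells carrying a stably integrated Gli1 response element–firefly luciferase reporter were plated, left 4 hr at 37 C, then given compounds in DMSO for 24 hr. Luminescence was read 30 min after adding luciferase reagent.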

[7] = qHTS assay to identify small molecule antagonists of the sonic hedgehog signaling (Shh) pathway (AID 1259369; calls by dose curve; also: nearly all actives have a fitted effect of over 45% in size; also: potency is read from the fitted curve at half-maximal effect)
Outline: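 NIH/3T3-derived 3T3Gli1-Luc cells with stably integrated Gli1-Luc reporter were preincubated 4hr at 37 C, then given compounds in DMSO plus Shh conditioned medium and incubated 24hr. Firefly luciferase luminescence read after 30min reagent at room temperature.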

[8] = target: Estrogen receptor beta (Homo sapiens) (UniProt Q92731); test: qHTS assay to identify small molecule agonists of the estrogen receptor beta (ER-beta) signaling pathway (AID 1259377; active = well fitted activation curve with a large enough effect in the signal ratio in the repeat runs, not every such curve was filed as active; the % refers to the signal ratio)
Outline: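 In HEK293T cells bearing a UAS-beta-lactamase reporter under ER-beta control, DMSO-delivered compounds were incubated for 16 hr at 37C. Activity was detected as fluorescence 2 hours after LiveBLAzer B/G FRET substrate addition.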

[9] = target: Estrogen receptor beta (Homo sapiens) (UniProt Q92731); test: qHTS assay to identify small molecule antagonists of the estrogen receptor beta (ER-beta) signaling pathway (AID 1259378; active = well fitted inhibition curve with a large enough effect in the signal ratio in the repeat runs, not every such curve was filed as active; the % refers to the signal ratio)
Outline: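 Antagonist mode: compounds added to beta-lactamase reporter HEK293T ER-beta-UAS cells stimulated with E2 (1nM final), 16 hr at 37C. LiveBLAzer B/G FRET substrate, 2 hours room temperature, fluorescence read-out.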

[10] = qHTS assay to identify small molecule agonists of the androgen receptor (AR) signaling pathway in the presence of an antagonist - cell viability counter screen (AID 1259379); also: series mostly up to about 92 µM; nearly all actives have a fitted effect of over 25% in size
Outline: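 MDA-kb2 human breast carcinoma cells (stable MMTV-luciferase, AR/GR responsive) were seeded 3,000 cells/well, pre-incubated 5 hr at 37C without CO2, then given 3.0uM nilutamide and compounds at 15 concentrations for 16 hr. Viability was read by CellTiter-Fluor fluorescence.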

[11] = qHTS assay to identify small molecule agonists of the estrogen receptor beta (ER-beta) signaling pathway - cell viability counter screen (AID 1259380); also: nearly all actives have a fitted effect of over 30% in size; also: potency is read from the fitted curve at half-maximal effect
Outline: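 ER-beta-UAS-bla HEK293T cells in medium with 2% charcoal-stripped FBS were preincubated 6 hr at 37C, dosed with compound in DMSO for 16 hr, then after the bla read, CellTiter-Glo was added for 30 min at room temperature; luminescence recorded.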

[12] = qHTS assay to identify small molecule antagonists of the estrogen receptor beta (ER-beta) signaling pathway - cell viability counter screen (AID 1259382);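 also: HEK293T cells carrying ER-beta-UAS-bla reporter stimulated with estradiol; series mostly up to about 92 µM; nearly all actives have a fitted effect of over 55% in size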
Outline: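 ER-beta-UAS-bla HEK293T cells (2,000/well, 2% charcoal-stripped FBS) were pre-incubated 6 hr at 37C, then given compound plus 1nM final 17-beta-estradiol for 16 hr. Viability was read in the same wells by CellTiter-Glo luminescence after 30 min at room temperature.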

[13] = target: Estrogen receptor (Homo sapiens) (UniProt P03372); test: qHTS assay to identify small molecule agonists of the estrogen receptor alpha (ER-alpha) signaling pathway in the presence of an antagonist (AID 1259383; calls by dose curve; also: top concentration of the series differs between compounds; nearly all actives have a fitted effect of over 15% in size)
Outline: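 VM7Luc4E2 cells (endogenous full-length ER-alpha, 4×ERE-luciferase) were precultured 5 days in phenol red-free medium with 10% charcoal-stripped FBS, given 10.0nM ICI-182,780 (final), then treated with compounds at 15 concentrations for 22hr at 37C; luminescence read with ONE-Glo.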

[14] = target: Thyrotropin receptor (Homo sapiens) (UniProt P16473); test: qHTS assay to identify small molecule antagonists of the thyroid stimulating hormone receptor (TSHR) signaling pathway (AID 1259385; calls by dose curve; also: nearly all actives have a fitted effect of over 20% in size)
Outline: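 Antagonist mode: compound-treated TSHR-expressing HEK293 cells were stimulated with 1.5 ng/mL TSH (final) in presence of Ro20-1724 for 30 min at RT. HTRF cAMP detection after 1 h; each compound tested at 15 concentrations, triplicate.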

[15] = qHTS assay to identify small molecule agonists of the estrogen receptor alpha (ER-alpha) signaling pathway in the presence of an antagonist - cell viability counter screen (AID 1259386); also: series mostly up to about 92 µM; nearly all actives have a fitted effect of over 30% in size
Outline: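 VM7Luc4E2 cells (endogenous full-length ER-alpha, 4×ERE-luciferase) were held 5 days in phenol red-free medium with 10% charcoal-stripped FBS, plated, then given 10.0nM ICI-182,780 and compounds at 15 concentrations for 22hr at 37C; viability read by CellTiter-Fluor fluorescence.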

[16] = target: Progesterone receptor (Homo sapiens) (UniProt P06401); test: qHTS assay to identify small molecule antagonists of the progesterone receptor (PR) signaling pathway (AID 1346795; active = well fitted inhibition curve with a large enough effect in the signal ratio in the repeat runs, not every such curve was filed as active; the % refers to the signal ratio)
Outline: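 Inhibition of R5020-induced (1 nM final) beta-lactamase reporter signal in PR-UAS-bla HEK293T cells was scored by FRET fluorescence after overnight (16 hr) compound treatment.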

[17] = qHTS assay to identify small molecule phospholipidosis (PLD) inducers (AID 1259344; active = well fitted curve in the direction sought with a large enough effect; an effect the other way counts as inactive or inconclusive)
Outline: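 Phospholipidosis is scored by imaging LipidTOX-stained pits in HepG2 cells exposed to compound for 24 h at 37 C; pit counts and integrated intensities per well and per cell serve as outputs.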

[18] = qHTS assay to identify small molecule agonists or antagonists of the thyroid stimulating hormone receptor (TSHR) signaling pathway - wild type cell line counter screen (AID 1259384; calls by dose curve)
Outline: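 Counter screen in untransfected Hek293: compounds (15-point titration, triplicate) plus phosphodiesterase inhibitor Ro20-1724 added after 18 h plating; 30 min RT. Intracellular cAMP via competitive d2/cryptate immunoassay, 1 h incubation.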

[19] = target: Progesterone receptor (Homo sapiens) (UniProt P06401); test: qHTS assay to identify small molecule agonists of the progesterone receptor (PR) signaling pathway (AID 1346784; calls by dose curve; also: nearly all actives have a fitted effect of over 30% in size)
Outline: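 Using charcoal-stripped serum (2%) to limit endogenous steroids, PR-UAS-bla HEK 293T cells received compounds for 16 hr at 37C after 6 hr plating; beta-lactamase FRET fluorescence was recorded following 2 hr substrate loading at room temperature.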

[20] = target: Androgen receptor (Homo sapiens) (UniProt P10275); test: qHTS assay to identify small molecule agonists of the androgen receptor (AR) signaling pathway in the presence of an antagonist (AID 1259381; calls by dose curve; also: nearly all actives have a fitted effect of over 15% in size)
Outline: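 MDA-kb2 human breast carcinoma cells carrying an MMTV-luciferase reporter (AR- and GR-responsive) were treated with compounds at 15 concentrations plus 3.0uM final nilutamide for 16hr at 37C without CO2; luminescence was read after ONE-Glo addition.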

Measured: Potency

Sequence of Thyrotropin receptor (Homo sapiens) (P16473 whole entry, looked up): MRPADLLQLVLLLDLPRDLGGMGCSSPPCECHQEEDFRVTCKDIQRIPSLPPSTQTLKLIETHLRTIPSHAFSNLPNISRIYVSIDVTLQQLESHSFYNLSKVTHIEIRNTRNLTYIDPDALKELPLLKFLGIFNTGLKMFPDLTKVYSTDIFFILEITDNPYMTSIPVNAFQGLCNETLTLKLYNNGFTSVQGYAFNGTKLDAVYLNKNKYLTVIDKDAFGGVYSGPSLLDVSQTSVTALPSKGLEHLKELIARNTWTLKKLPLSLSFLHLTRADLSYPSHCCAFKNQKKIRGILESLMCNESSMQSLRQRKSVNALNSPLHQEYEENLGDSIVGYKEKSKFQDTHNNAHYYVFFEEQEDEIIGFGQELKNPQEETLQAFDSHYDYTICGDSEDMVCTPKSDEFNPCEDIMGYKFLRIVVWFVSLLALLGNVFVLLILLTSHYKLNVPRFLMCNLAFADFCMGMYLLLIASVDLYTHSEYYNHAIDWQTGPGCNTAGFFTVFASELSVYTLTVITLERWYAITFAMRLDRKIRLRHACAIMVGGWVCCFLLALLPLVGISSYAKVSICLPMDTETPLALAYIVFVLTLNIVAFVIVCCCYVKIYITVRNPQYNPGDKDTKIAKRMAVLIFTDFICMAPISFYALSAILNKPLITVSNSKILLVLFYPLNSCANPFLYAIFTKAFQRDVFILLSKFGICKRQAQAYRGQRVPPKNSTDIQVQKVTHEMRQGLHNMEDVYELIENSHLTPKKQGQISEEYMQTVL
Sequence of Androgen receptor (Homo sapiens) (P10275 whole entry, looked up): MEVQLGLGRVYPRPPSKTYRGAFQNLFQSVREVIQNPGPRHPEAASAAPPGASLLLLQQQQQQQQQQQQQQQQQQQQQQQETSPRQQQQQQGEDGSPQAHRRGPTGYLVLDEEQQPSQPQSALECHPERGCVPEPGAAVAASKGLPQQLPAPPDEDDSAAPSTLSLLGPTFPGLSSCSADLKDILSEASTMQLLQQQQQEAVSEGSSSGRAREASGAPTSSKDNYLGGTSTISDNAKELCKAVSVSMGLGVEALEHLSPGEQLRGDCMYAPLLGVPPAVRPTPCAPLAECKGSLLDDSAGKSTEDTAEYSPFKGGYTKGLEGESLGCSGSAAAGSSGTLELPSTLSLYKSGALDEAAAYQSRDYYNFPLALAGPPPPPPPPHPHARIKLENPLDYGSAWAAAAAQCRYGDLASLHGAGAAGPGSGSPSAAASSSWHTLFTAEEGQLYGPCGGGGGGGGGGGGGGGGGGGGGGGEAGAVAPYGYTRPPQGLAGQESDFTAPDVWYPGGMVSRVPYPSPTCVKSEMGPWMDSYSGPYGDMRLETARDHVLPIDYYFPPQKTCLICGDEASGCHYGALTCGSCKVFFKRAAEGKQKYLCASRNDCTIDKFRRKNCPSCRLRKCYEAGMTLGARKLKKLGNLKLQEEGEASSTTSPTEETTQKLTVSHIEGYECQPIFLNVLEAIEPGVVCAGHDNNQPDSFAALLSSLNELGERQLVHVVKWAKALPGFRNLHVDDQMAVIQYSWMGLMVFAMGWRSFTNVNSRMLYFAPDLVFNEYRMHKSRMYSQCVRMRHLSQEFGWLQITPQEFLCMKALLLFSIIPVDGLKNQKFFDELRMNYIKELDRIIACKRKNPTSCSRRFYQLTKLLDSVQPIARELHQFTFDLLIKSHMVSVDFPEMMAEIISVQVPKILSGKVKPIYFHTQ
Sequence of Estrogen receptor (Homo sapiens) (P03372 whole entry, looked up): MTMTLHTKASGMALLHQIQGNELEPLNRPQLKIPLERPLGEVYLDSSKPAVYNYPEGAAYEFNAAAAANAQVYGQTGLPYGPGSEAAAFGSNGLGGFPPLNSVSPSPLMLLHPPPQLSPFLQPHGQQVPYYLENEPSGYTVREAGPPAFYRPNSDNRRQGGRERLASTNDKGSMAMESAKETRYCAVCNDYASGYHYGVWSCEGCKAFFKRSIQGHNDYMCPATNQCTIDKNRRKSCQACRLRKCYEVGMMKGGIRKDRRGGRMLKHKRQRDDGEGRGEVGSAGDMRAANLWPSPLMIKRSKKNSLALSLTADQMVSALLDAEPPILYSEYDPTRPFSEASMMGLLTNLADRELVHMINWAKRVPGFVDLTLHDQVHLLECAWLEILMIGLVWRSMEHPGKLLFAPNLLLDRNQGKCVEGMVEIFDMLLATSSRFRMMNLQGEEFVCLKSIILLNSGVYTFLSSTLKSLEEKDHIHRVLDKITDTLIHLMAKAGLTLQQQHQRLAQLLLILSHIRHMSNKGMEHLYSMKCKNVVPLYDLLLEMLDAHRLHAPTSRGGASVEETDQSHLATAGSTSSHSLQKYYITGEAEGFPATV
Sequence of Progesterone receptor (Homo sapiens) (P06401 whole entry, looked up): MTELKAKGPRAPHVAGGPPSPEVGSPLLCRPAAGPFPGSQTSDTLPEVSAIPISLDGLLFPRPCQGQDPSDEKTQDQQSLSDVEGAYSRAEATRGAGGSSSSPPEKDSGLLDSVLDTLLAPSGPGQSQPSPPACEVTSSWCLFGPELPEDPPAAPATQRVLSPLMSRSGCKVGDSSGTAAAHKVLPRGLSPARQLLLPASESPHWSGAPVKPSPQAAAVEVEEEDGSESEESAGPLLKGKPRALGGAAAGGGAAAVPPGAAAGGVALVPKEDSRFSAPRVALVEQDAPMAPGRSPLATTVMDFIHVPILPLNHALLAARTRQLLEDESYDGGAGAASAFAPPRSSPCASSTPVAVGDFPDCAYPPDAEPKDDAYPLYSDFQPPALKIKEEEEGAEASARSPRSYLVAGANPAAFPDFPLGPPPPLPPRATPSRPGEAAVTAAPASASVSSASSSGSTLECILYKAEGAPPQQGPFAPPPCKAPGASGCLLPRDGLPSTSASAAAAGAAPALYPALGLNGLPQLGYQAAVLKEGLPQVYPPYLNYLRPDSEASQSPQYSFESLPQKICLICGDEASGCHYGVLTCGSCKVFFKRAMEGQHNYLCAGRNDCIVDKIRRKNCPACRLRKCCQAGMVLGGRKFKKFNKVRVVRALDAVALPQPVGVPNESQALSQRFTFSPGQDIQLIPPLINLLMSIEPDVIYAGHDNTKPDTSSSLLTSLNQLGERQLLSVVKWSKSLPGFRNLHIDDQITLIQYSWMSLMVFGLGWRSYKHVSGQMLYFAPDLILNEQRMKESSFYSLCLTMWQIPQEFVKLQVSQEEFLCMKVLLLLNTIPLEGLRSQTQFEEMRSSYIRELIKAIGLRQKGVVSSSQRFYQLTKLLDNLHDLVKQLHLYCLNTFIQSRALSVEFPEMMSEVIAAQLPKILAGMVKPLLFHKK
Sequence of Estrogen receptor beta (Homo sapiens) (Q92731 whole entry, looked up): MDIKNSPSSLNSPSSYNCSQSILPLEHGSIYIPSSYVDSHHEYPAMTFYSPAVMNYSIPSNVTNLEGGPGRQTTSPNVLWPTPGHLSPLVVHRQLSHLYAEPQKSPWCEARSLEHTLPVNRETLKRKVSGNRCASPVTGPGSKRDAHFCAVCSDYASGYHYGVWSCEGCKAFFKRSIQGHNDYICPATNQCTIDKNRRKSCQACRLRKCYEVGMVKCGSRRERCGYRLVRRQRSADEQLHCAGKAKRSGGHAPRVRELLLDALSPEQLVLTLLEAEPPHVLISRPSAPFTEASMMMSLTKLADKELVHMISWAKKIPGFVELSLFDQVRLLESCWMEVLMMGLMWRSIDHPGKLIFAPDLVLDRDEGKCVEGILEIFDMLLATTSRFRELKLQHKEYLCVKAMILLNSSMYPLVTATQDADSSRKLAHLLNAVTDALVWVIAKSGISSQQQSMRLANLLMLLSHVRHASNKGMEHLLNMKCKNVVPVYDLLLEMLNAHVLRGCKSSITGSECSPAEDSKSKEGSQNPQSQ

COC(=O)NS(=O)(=O)c1ccc(N)cc1
not listed: [17] | [18] | [19] | [20]
inactive: all other assays above

O=c1n(Cl)c(=O)n(Cl)c(=O)n1Cl
not listed: [12] | [19] | [20]
inactive: all other assays above

CCCCOC(=O)c1ccccc1C(=O)OCCCC
not listed: [16] | [17] | [20]
inactive: all other assays above

CC(C)C1(C)N=C(c2nc3ccccc3cc2C(=O)O)NC1=O (stereo unspecified)
not listed: [17] | [20]
inactive: all other assays above

Clc1ccc(Cl)cc1
385 nM (active) and inactive: [7]
not listed: [12] | [18] | [19] | [20]
inactive: all other assays above

ClCCBr
not listed: [17] | [20]
inactive: all other assays above

C1CC2OC2CC1C1CO1 (stereo unspecified)
not listed: [17] | [18] | [19] | [20]
inactive: all other assays above

c1cc2c3c(cccc3c1)CC2
not listed: [12] | [17]
inactive: all other assays above

O=[N+]([O-])c1ccccc1
not listed: [18] | [19] | [20]
inactive: all other assays above

Nc1c(Cl)c(Cl)nc(C(=O)O)c1Cl
not listed: [17] | [20]
inactive: all other assays above

CN(C)CCO
not listed: [20]
inactive: all other assays above

COP(N)(=O)SC (stereo unspecified)
not listed: [17] | [18] | [20]
inactive: all other assays above

COC(=O)c1ccccc1C(=O)OC
not listed: [20]
inactive: all other assays above

[O-][Cl+2]([O-])O
not listed: [17] | [18] | [20]
inactive: all other assays above

O=Cc1cccc(Oc2ccccc2)c1
not listed: [17] | [20]
inactive: all other assays above

CCN(CC)c1ccccc1
not listed: [14] | [17] | [18]
inactive: all other assays above

O=C(NC(=O)c1c(F)cccc1F)Nc1cc(Cl)c(OC(F)(F)C(F)C(F)(F)F)cc1Cl (stereo unspecified)
not listed: [12] | [16] | [19]
inactive: all other assays above

C1CN2CCN1CC2
not listed: [17] | [19] | [20]
inactive: all other assays above

COc1ccc2c3c1O[C@H]1[C@@H](O)C=C[C@H]4[C@@H](C2)N(C)CC[C@@]341
26.9 µM (active) and inactive: [5]
active: [7] 2.69 µM
21.3 µM (active) and inactive: [4]
not listed: [8] | [9] | [20]
inactive: all other assays above

CCOC(=O)c1ccccc1C(=O)OCC
not listed: [8] | [9] | [20]
inactive: all other assays above

CC(C#N)CCC#N (stereo unspecified)
not listed: [17] | [20]
inactive: all other assays above

C#CCN(C)[C@H](C)Cc1ccccc1
not listed: [18] | [20]
inactive: all other assays above

NCCc1ccc(O)cc1
60.6 µM (active) and inactive: [11]
not listed: [12] | [20]
inactive: all other assays above

CC1C=[C-]C=C1.[C-]#[O+].[C-]#[O+].[C-]#[O+].[Mn]
not listed: [17] | [18] | [19] | [20]
inactive: all other assays above

CCCCN(CC)C(=O)SCCC
not listed: [12] | [17] | [18] | [19]
inactive: all other assays above

CC(C)=C[C@@H]1[C@@H](C(=O)OCc2coc(Cc3ccccc3)c2)C1(C)C
not listed: [7] | [8] | [9] | [12] | [14] | [18] | [20]
inactive: all other assays above

c1ccc(-c2ccccc2)cc1
not listed: [12] | [16] | [17] | [18]
inactive: all other assays above

CCCCCOC(=O)c1ccccc1C(=O)OCCCCC
not listed: [16] | [17] | [19] | [20]
inactive: all other assays above

CC(C)(C)OOC(C)(C)C
not listed: [17] | [19] | [20]
inactive: all other assays above

O=[N+]([O-])c1ccc([As](=O)(O)O)cc1
not listed: [8] | [9] | [12] | [20]
inactive: all other assays above

CCCN(CCC)N=O
not listed: [17] | [20]
inactive: all other assays above

Cc1ccccc1O
not listed: [17] | [19] | [20]
inactive: all other assays above

c1ccc(OP(Oc2ccccc2)Oc2ccccc2)cc1
not listed: [17] | [18] | [19] | [20]
inactive: all other assays above
